Target: T1, BATF;JUNB (human;human, UniProt Q16520;P17275 1-125;148-347, |)
T1 sequence 1: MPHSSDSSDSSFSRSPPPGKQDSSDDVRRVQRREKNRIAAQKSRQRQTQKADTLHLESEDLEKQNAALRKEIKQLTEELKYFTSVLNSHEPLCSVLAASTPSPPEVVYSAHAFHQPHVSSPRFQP
T1 sequence 2: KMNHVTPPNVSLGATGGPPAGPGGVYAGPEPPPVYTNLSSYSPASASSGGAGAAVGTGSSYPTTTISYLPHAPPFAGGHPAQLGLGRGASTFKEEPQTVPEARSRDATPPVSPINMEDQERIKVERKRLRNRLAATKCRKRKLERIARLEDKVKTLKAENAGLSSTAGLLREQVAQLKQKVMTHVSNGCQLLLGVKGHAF
Experiment: Spec-seq (EMSA and sequencing of bound and unbound bands); 100 nM BATFx-JUNB, 1 uM dsDNA library, 50 mM K acetate, 20 mM Tris-acetate, 10 mM Mg acetate, 100 ug/ml BSA, pH 7.9, 10% glycerol, 30 min on ice; native 9% PAGE at 4 C; low values mean tight binding
Conditions: protein: recombinant;recombinant; tags: N-terminal mCherry-TEV, cleaved off;C-terminal 6His; copies: 1;1; dsDNA, one strand shown
Outline: (§1)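 The protein, at 100 nM, was incubated with 1 μM double-stranded degenerate DNA library for 30 min on ice in NEB Cutsmart buffer with 10% glycerol, then resolved by native 9% PAGE at 4 °C. Excised bound and unbound bands were PCR-barcoded and Illumina-sequenced, and each sequence's relative binding energy in kT is −ln of its bound/unbound read-count ratio.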

Sequence	binding signal [kT]
GATAGTCTCATTTTCACCCCGTGAAAGTGAGTCATTGTTCCATTACAGTATCTGT	-1.22
GATAGTCTCATTTTCACCCCGTGAAATGAGTCCGTTGTTCCATTACAGTATCTGT	0.231
GATAGTCTCATTTTCACCCCGTGAAATGCCGTCATTGTTCCATTACAGTATCTGT	-0.311
GATAGTCTCATTTTCACCCCGTGAAATCACTCATTTGTTCCATTACAGTATCTGT	-0.257
GATAGTCTCATTTTCACCCCGTGAAATGAGTTACTTGTTCCATTACAGTATCTGT	0.198
GATAGTCTCATTTTCACCCCGTGAAATGAGTCTCTTGTTCCATTACAGTATCTGT	0.273
GATAGTCTCATTTTCACCCCGTGAAATGAGTCATTTGTTCCATTACAGTATCTGT	-1.06
GATAGTCTCATTTTCACCCCGTGAAAATGGGTCATTGTTCCATTACAGTATCTGT	-0.00523
GATAGTCTCATTTTCACCCCGTGAAATGAGTAAGTTGTTCCATTACAGTATCTGT	-0.362
GATAGTCTCATTTTCACCCCGTGAAATGACTCGGTTGTTCCATTACAGTATCTGT	-0.246
GATAGTCTCATTTTCACCCCGTGAAACAGAGTCATTGTTCCATTACAGTATCTGT	-0.149
GATAGTCTCATTTTCACCCCGTGAAACTGAGTCATTGTTCCATTACAGTATCTGT	-1.39
GATAGTCTCATTTTCACCCCGTGAAATGAGTTAATTGTTCCATTACAGTATCTGT	0.138
GATAGTCTCATTTTCACCCCGTGAAAAGACGTCATTGTTCCATTACAGTATCTGT	-0.231
GATAGTCTCATTTTCACCCCGTGAAATGACTCCATTGTTCCATTACAGTATCTGT	-0.151
GATAGTCTCATTTTCACCCCGTGAAATGACGGCATTGTTCCATTACAGTATCTGT	-0.148
GATAGTCTCATTTTCACCCCGTGAAATGAGTCGTTTGTTCCATTACAGTATCTGT	-0.00852

Sequence	binding signal [kT]
GATAGTCTCATTTTCACCCCGTGAAATGACGCATTTGTTCCATTACAGTATCTGT	-0.475
GATAGTCTCATTTTCACCCCGTGAAATGACTAACTTGTTCCATTACAGTATCTGT	-0.35
GATAGTCTCATTTTCACCCCGTGAAATGTCTCATTTGTTCCATTACAGTATCTGT	0.287
GATAGTCTCATTTTCACCCCGTGAAATGACACACTTGTTCCATTACAGTATCTGT	-0.0204
GATAGTCTCATTTTCACCCCGTGAAAGTGTGTCATTGTTCCATTACAGTATCTGT	-0.342
GATAGTCTCATTTTCACCCCGTGAAATTACTCATTTGTTCCATTACAGTATCTGT	-0.755
GATAGTCTCATTTTCACCCCGTGAAATGAGTCTGTTGTTCCATTACAGTATCTGT	0.124
GATAGTCTCATTTTCACCCCGTGAAATGACGTTATTGTTCCATTACAGTATCTGT	-0.288
GATAGTCTCATTTTCACCCCGTGAAACTTAGTCATTGTTCCATTACAGTATCTGT	-0.834
GATAGTCTCATTTTCACCCCGTGAAACGACTCATTTGTTCCATTACAGTATCTGT	-0.317
GATAGTCTCATTTTCACCCCGTGAAATGAGTCCATTGTTCCATTACAGTATCTGT	0.0398
GATAGTCTCATTTTCACCCCGTGAAACTGGGTCATTGTTCCATTACAGTATCTGT	0.364
GATAGTCTCATTTTCACCCCGTGAAATTTAGTCATTGTTCCATTACAGTATCTGT	-0.725
GATAGTCTCATTTTCACCCCGTGAAACTGCGTCATTGTTCCATTACAGTATCTGT	-0.647
GATAGTCTCATTTTCACCCCGTGAAATGGGTCATTTGTTCCATTACAGTATCTGT	0.293
GATAGTCTCATTTTCACCCCGTGAAATGACTTAGTTGTTCCATTACAGTATCTGT	0.0125

Target: T2, BATF2 (bZIP);JUNB (human;human, UniProt Q8N1L9;P17275 1-142;148-347, |)
T2 sequence 1: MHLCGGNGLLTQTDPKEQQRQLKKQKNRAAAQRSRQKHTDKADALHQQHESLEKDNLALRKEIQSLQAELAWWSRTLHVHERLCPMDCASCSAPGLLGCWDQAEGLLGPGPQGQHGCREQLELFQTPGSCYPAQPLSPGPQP
T2 sequence 2: T1 sequence 2
Experiment: as above
Conditions: protein: recombinant;recombinant; tags: N-terminal mCherry-TEV, cleaved off;C-terminal 6His; copies: 1;1; dsDNA, one strand shown
Outline: as §1

Sequence	binding signal [kT]
GATAGTCTCATTTTCACCCCGTGAAAGTGAGTCATTGTTCCATTACAGTATCTGT	-0.978
GATAGTCTCATTTTCACCCCGTGAAATGAGTCCGTTGTTCCATTACAGTATCTGT	1.26
GATAGTCTCATTTTCACCCCGTGAAATGCCGTCATTGTTCCATTACAGTATCTGT	0.122
GATAGTCTCATTTTCACCCCGTGAAATCACTCATTTGTTCCATTACAGTATCTGT	0.442
GATAGTCTCATTTTCACCCCGTGAAATGAGTTACTTGTTCCATTACAGTATCTGT	0.967
GATAGTCTCATTTTCACCCCGTGAAATGAGTCTCTTGTTCCATTACAGTATCTGT	1.09
GATAGTCTCATTTTCACCCCGTGAAATGAGTCATTTGTTCCATTACAGTATCTGT	-0.903
GATAGTCTCATTTTCACCCCGTGAAAATGGGTCATTGTTCCATTACAGTATCTGT	0.62
GATAGTCTCATTTTCACCCCGTGAAATGAGTAAGTTGTTCCATTACAGTATCTGT	0.572
GATAGTCTCATTTTCACCCCGTGAAATGACTCGGTTGTTCCATTACAGTATCTGT	0.589
GATAGTCTCATTTTCACCCCGTGAAACAGAGTCATTGTTCCATTACAGTATCTGT	0.309
GATAGTCTCATTTTCACCCCGTGAAACTGAGTCATTGTTCCATTACAGTATCTGT	-0.852
GATAGTCTCATTTTCACCCCGTGAAATGAGTTAATTGTTCCATTACAGTATCTGT	0.697
GATAGTCTCATTTTCACCCCGTGAAAAGACGTCATTGTTCCATTACAGTATCTGT	-0.0139
GATAGTCTCATTTTCACCCCGTGAAATGACTCCATTGTTCCATTACAGTATCTGT	0.566
GATAGTCTCATTTTCACCCCGTGAAATGACGGCATTGTTCCATTACAGTATCTGT	0.419
GATAGTCTCATTTTCACCCCGTGAAATGAGTCGTTTGTTCCATTACAGTATCTGT	0.968

Sequence	binding signal [kT]
GATAGTCTCATTTTCACCCCGTGAAATGACGCATTTGTTCCATTACAGTATCTGT	0.109
GATAGTCTCATTTTCACCCCGTGAAATGACTAACTTGTTCCATTACAGTATCTGT	0.462
GATAGTCTCATTTTCACCCCGTGAAATGTCTCATTTGTTCCATTACAGTATCTGT	0.93
GATAGTCTCATTTTCACCCCGTGAAATGACACACTTGTTCCATTACAGTATCTGT	0.55
GATAGTCTCATTTTCACCCCGTGAAAGTGTGTCATTGTTCCATTACAGTATCTGT	-0.00937
GATAGTCTCATTTTCACCCCGTGAAATTACTCATTTGTTCCATTACAGTATCTGT	-0.323
GATAGTCTCATTTTCACCCCGTGAAATGAGTCTGTTGTTCCATTACAGTATCTGT	1.09
GATAGTCTCATTTTCACCCCGTGAAATGACGTTATTGTTCCATTACAGTATCTGT	0.0695
GATAGTCTCATTTTCACCCCGTGAAACTTAGTCATTGTTCCATTACAGTATCTGT	-0.172
GATAGTCTCATTTTCACCCCGTGAAACGACTCATTTGTTCCATTACAGTATCTGT	0.616
GATAGTCTCATTTTCACCCCGTGAAATGAGTCCATTGTTCCATTACAGTATCTGT	1.1
GATAGTCTCATTTTCACCCCGTGAAACTGGGTCATTGTTCCATTACAGTATCTGT	0.724
GATAGTCTCATTTTCACCCCGTGAAATTTAGTCATTGTTCCATTACAGTATCTGT	-0.038
GATAGTCTCATTTTCACCCCGTGAAACTGCGTCATTGTTCCATTACAGTATCTGT	-0.164
GATAGTCTCATTTTCACCCCGTGAAATGGGTCATTTGTTCCATTACAGTATCTGT	0.704
GATAGTCTCATTTTCACCCCGTGAAATGACTTAGTTGTTCCATTACAGTATCTGT	0.47
